Data reported in ChEMBL document CHEMBL3988442, “University of Dundee, Small-Polar-MMV Screening Library” (2021).
Out of some 48,000 compounds screened, about 13,000 (27%) showed an effect of 50% or more. Some of the results follow.

System: Wolbachia pipientis
Assay: Anti-Wolbachia Cell-Based Screen
Format: functional
Parameters: scale not given: in the data most compounds retested in dose-response had high values
Settings: 5 µM

Structure (SMILES)	Percent Effect
O=C(Nc1ccc(S(=O)(=O)Nc2ccccc2)cc1)N1CCCC1	10.15%
Cc1nn(C)c(N(C)C)c1CNC(C)COc1ccc(F)cc1 (stereo not given)	102.4%
CN(C1CCCCC1)S(=O)(=O)N1CCN(Cc2ccon2)CC1	-9.326%
CN(C)c1ccc(CN2C[C@H]3CC[C@@H]2CN(C2CCOCC2)C3)cn1	13.91%
Cc1cc(C)c(C(=O)N(CCO)Cc2ccccc2F)c(=O)[nH]1	-8.709%
CNC(=O)N1CCC2(CC1)CN(C)Cc1cc(F)ccc12.Cl	24.69%
CCCn1cc(C(=O)N[C@H]2CC[C@H](n3cnnc3)CC2)c(C)n1	-5.85%
COc1ccc(CNC[C@H]2COCc3nc4cc(F)ccc4n32)cn1	2.56%
c1cnc(-c2nc(CN3CCn4c(nnc4C4CC4)C3)cs2)nc1	13.95%
CSc1nccn1-c1cccc(C(=O)NCCC(=O)NC(C)C)c1	87.94%
CN1C(=O)C(c2cccnc2)CC12CCN(Cc1nccs1)CC2 (stereo not given)	106.4%
COC(=O)c1cnc(/C=C/c2ccc(C(=O)O)cc2)s1	-4.44%
CC(=O)N1CCC2(CC1)CC(Oc1ccccc1)CO2 (stereo not given)	-5.824%
Cc1cn([C@H]2CCNC[C@]2(C)O)c(=O)[nH]c1=O	91.37%
Cc1ccc(C(=O)NCC(c2cnn(C)c2)N(C)C)c(O)c1 (stereo not given)	194.8%
Cc1nnsc1CN(C)C(=O)CCn1cnc2ccccc21	-11.62%
CCCOCCN1CCC2(CC1)CC(c1ccccc1)C(=O)N2C (stereo not given)	4.457%
CC(C)C(C)NC(=O)c1cccn1Cc1cccnc1 (stereo not given)	-0.09991%
CO[C@H]1CN(C(=O)c2ccc3oc(C)cc3c2)CC[C@@]12CCCO2	0.1168%
COCCN(C)C[C@@H]1CN(C(=O)c2ccc(O)c(C)c2)C[C@@H]1CO	126%
O=C(c1ccc[nH]1)N1CCc2ccc(S(=O)(=O)N3CCOCC3)cc2C1	99.23%
Cc1cc(C)c2[nH]c(=O)c(CN3CCCC(O)(CO)C3)cc2c1 (stereo not given)	-6.012%
Cc1cc(C)c(CNC(=O)N(C)Cc2nnc3n2CCC3)c(=O)[nH]1	2.2%
Cc1ccc(C)c2c(O)cc(CN[C@H]3CCCCNC3=O)nc12	-6.417%
CCc1nsc(N2CCN(CC(=O)NCc3cccnc3)CC2)n1	5.46%

Structure (SMILES)	Percent Effect
Cc1csc(CNC(=O)NCC(O)c2ccc(F)cc2F)n1 (stereo not given)	-0.3867%
OC1(CNc2ccc(-c3nc(C4CC4)no3)cn2)CCCCC1	10.35%
O=C(NCCOCC1CC1)Nc1ccc(F)cc1	-7.278%
Cc1ccccc1-c1cncc(C2CCN(C3CCOCC3)CC2)n1	110.9%
O=C(C(c1ccc(F)cc1)N1CCCCC1)N1CCn2cncc2C1 (stereo not given)	7.503%
CCOc1ncccc1-c1cc2c(cc1C(N)=O)OCO2	2.212%
CCCc1cnc(C)nc1N1CCC2(CCCO2)CC1	-4.323%
OC1(Cn2ccc3ncccc32)CCN(Cc2cccnc2)CC1	93.84%
NC(=O)C(NC1CCN(Cc2ccc(F)cc2)CC1)c1ccccc1 (stereo not given)	12%
Clc1ccc(-c2nnc([C@H]3CCN(C4CCCCC4)C3)o2)cc1	11.2%
c1cnnc(N2CCCC(NCc3nc(-c4ccsc4)no3)C2)c1 (stereo not given)	-5.717%
CN(C)C(=O)COC1COC2(CCN(CC3CC3)CC2)C1.O=C(O)C(F)(F)F (stereo not given)	-29.66%
CCCn1cnnc1CNC(=O)CC1C(=O)NCCN1CC=C(C)C (stereo not given)	0.5151%
N#Cc1cccc(-c2ncnn2CC2(O)CCCCC2)c1	2.299%
O=C(Cc1ccc2c(c1)OCCO2)NC1CCCC1	-1.576%
CN(Cc1cccnc1)CC1CC12CCCC2 (stereo not given)	103.1%
O=C(CN1C(=O)CCC1=O)N1CCC(CSCc2ccco2)CC1	-7.09%
Cc1cccc(C2CCCCCN2Cc2cn(C)nc2C)c1 (stereo not given)	99.27%
O=C1[C@@H]2CCN(CC3CCOCC3)C[C@@H]2OCCN1c1ccccc1	-22.15%
CCc1c(C(=O)O)nnn1-c1cc(C)ccc1C	72.77%
O=C(CN1CCC(N2CCNC2=O)CC1)NCC(F)(F)F	-6.225%
CCN1N=C(C(=O)N2CCCC(c3nc(C)cs3)C2)CCC1=O (stereo not given)	85.99%
c1ccc2sc(N3CCCN(c4ncnc5c4CCNC5)CC3)nc2c1	-7.795%
CCCN(C(=O)c1cnns1)C1CCCN(Cc2ccccc2)C1 (stereo not given)	20.84%
CC(C)N(C)CC(=O)Nc1ccc(-n2ccc(C(N)=O)n2)cc1	-7.566%

Structure (SMILES)	Percent Effect
CN(Cc1ccncn1)c1nccc(CCC(F)(F)F)n1	2.558%
c1cncc(CCc2nc(C3CC3)nn2-c2ccc3c(c2)OCCO3)c1	-5.22%
C[C@@H]1CN(C2Cc3ccccc3C2)CC[C@@]1(O)C1CCOCC1	82.39%
Cn1cc(C(=O)N2CCCC(c3cc(O)n(C)n3)C2)cn1 (stereo not given)	108%
CC(C)CN1CC(C(=O)NCCOc2ccc3c(c2)OCO3)CC1=O (stereo not given)	103.1%
COCc1nc(N(C)CCSc2ccccc2)c2cnn(C)c2n1	-20.02%
CN(CCCNc1cc(N2CCCC2CO)ncn1)S(C)(=O)=O (stereo not given)	-14.7%
COc1ccc(C(=O)N2C[C@@H](CN3CCCCC3)[C@@H](CO)C2)cc1Cl	-0.8846%
Cc1nccn1C1(C(=O)O)CCN(Cc2ccc3nsnc3c2)CC1	4.136%
CC(C)CN1C(=O)C2(CCN(Cc3nccs3)C2)c2ccccc21.O=C(O)C(F)(F)F (stereo not given)	21.56%
CN(C)c1ncc2c(n1)N(C)CCN(CC1CC1)C2=O	109.4%
Cc1nc(CN(C)C2CCN(Cc3cccc4cccnc34)C2)no1 (stereo not given)	89.88%
COCC(=O)Nc1ccc(-c2noc([C@@H]3CCCN3CC(C)C)n2)cn1	49.09%
CC(C)C(=O)NCC(=O)N(C)C1CCCN(CCc2ccccc2)C1 (stereo not given)	-4.152%
Cc1ccc(C2COCCN2C(=O)c2ccc(CN(C)C)cc2)o1 (stereo not given)	-6.944%
Cc1cc(N)nc(SC2CCN(c3ccccc3)C2=O)n1 (stereo not given)	-22.79%
Cc1nnc(SCC(=O)N2CCc3[nH]nc(C4CCC4)c3C2)o1	-25.51%
CS(=O)(=O)CCS(=O)(=O)Cc1cc(Cl)c2c(c1)OCCCO2	-7.786%
CN(C)C(=O)C1CCCN1c1ncnc2ccsc12 (stereo not given)	11.36%
CC(C)c1nnc(NCc2cc3n(n2)CCNC3)s1	7.297%
O=C(CCc1ccsc1)NCC1CCN(Cc2cccs2)CC1	-16.57%
CN1C[C@@H](NC(=O)CC(C)(C)C)C[C@H]1c1nc(-c2cnccn2)no1	-6.894%
Fc1ccc(CN2CCC3(CC2)CC(c2cccnc2)CO3)cc1.O=C(O)C(F)(F)F.O=C(O)C(F)(F)F (stereo not given)	97.05%
CCOc1ncccc1NC(=O)NC1CCN(c2ncccn2)CC1	128.6%
COc1ccc(CN2CCOC[C@H](OCc3ccccc3)C2)cc1	-4.744%

Structure (SMILES)	Percent Effect
CCN(CC)c1ccc(CNC(=O)C2(C)CCOCC2)cc1F	25.87%
CCCS(=O)(=O)N1CCC2(CC1)CC(N1CCCC1)c1ccccc12.O=C(O)C(F)(F)F (stereo not given)	11.6%
O=C(C1CCC1)N1CCN(Cc2ccccc2F)[C@H]2CS(=O)(=O)C[C@H]21	4.948%
Cc1ccc(-c2cc(N)c(=O)n(C(C)C(N)=O)n2)o1 (stereo not given)	92.46%
CC(=O)Nc1ccc2c(c1)nc1n2[C@@H](CNCc2ccccc2)COC1	-2.529%
CN1CCN(Cc2noc(CCc3nc(-c4ccccc4)no3)n2)CC1	3.84%
CN(CCOCC(F)(F)F)CC1CCN(CCO)CC1	-6.866%
O=C(c1c[nH]cn1)N1CCC(n2cc(-c3ccsc3)nn2)CC1	-0.5309%
CCC(=O)N1CCN(CCn2cccn2)c2ncccc2C1.O=C(O)C(F)(F)F	88.49%
CCN(Cc1nnnn1C1CC1)c1cc(C)ccc1C	-3.19%
CCC(C)(C)NC(=O)c1ccc(NC(=O)NCc2cc(C)no2)cc1	-4.635%
O=C1CCC(=O)N1c1nn(Cc2ccccc2Cl)cc1Cl	119%
CCSc1ccccc1C(=O)NCCn1nc(C(F)(F)F)n(C)c1=O	-21.23%
CC(C)CSCCN1CCN(S(C)(=O)=O)CC1	87.34%
COCCN1CCC(NC(=O)C2(c3cc(C)cc(C)c3)CC2)CC1	0.6832%
Cc1csc2c(=O)n3c(nc12)CCN(C(=O)c1ccnn1C)CC3	126.7%
Cc1nc(C)n(CC(C)C(=O)N2CCCN(C3CCCC3)CC2)n1 (stereo not given)	-15.63%
CNC(=O)c1cccnc1NCCOc1ccccc1	11.05%
CCS(=O)(=O)N1CCC2(CN(Cc3ccc(C)o3)C2)C1	-24.8%
c1ccc(CN2CCC(Cc3noc(C4CC4)n3)CC2)cc1	27.3%
O=c1[nH]cnc2c1CCN(S(=O)(=O)c1ccc(OC(F)(F)F)cc1)C2	93.77%
O=C(NCCn1ccc(-c2ccccn2)n1)C1CC1	-0.9217%
CN(C)S(=O)(=O)c1ccc(-c2nc(C#N)c(NC(C)(C)C)o2)o1.Cl	93%
CC1C(=O)Nc2cccnc2N1S(=O)(=O)c1cc(F)cc(F)c1 (stereo not given)	-12.84%
COCc1nccc(C2CCCN(Cc3ccccc3C#N)C2)n1 (stereo not given)	-3.966%
